D2 ag-1: activates the human D2 dopamine receptor; activation, % at 2 µM; HEK293 T-REx D2 cells, calcium flux agonist mode; P14416; 0.53% of 340,000 active;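 active = activation over 3 SD above normal in the single-dose calcium agonist read, cut at about 30% in these data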
Target sequence (P14416 whole entry, looked up): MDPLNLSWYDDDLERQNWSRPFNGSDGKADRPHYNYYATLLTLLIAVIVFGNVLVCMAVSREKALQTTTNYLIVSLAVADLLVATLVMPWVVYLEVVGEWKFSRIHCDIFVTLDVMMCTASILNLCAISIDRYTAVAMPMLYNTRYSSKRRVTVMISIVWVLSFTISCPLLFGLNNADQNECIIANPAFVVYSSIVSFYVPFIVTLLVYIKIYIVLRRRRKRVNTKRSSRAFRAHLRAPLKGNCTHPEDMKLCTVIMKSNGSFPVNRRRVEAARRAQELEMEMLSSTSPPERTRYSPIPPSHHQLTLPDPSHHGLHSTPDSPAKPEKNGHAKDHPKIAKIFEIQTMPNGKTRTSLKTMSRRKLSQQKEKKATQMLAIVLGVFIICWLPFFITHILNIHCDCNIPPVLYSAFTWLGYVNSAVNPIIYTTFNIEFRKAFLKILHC
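Tetracycline-induced HEK293 Trex cells with D2 receptor force-coupled to calcium signaling, plated overnight at 30 C and loaded with no-wash calcium dye. Calcium flux read kinetically for 180 s after compound addition; responses flag agonists.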
D2 antag: antagonists of human D2 dopamine receptor; AID 485344; inhibition, % at 10 µM; HEK293 TREx D2 cells, calcium flux, dopamine EC80; 2% of 340,000 active; P14416; in the data active = inhibition above about 30%; inactive = below that, where a call was filed
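Overnight-induced (tetracycline, 30 C) HEK293 T-REx cells carrying force-coupled D2 receive a no-wash calcium dye, then compound, then EC80 dopamine at 180 s; signals are read kinetically throughout.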
D2 PAM-1: potentiates the human D2 dopamine receptor allosterically | P14416 | DiscoveRx D2 beta-arrestin cells, luminescence, 90 min; 100% = 57 uM dopamine signal | potentiation, % (concentration not given with the values) | 0.23% of 360,000 active; in the data active = potentiation above about 50%; inconclusive = mostly about 30% to 49%
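PathHunter beta-arrestin assay in DiscoveRx D2 cells. Compounds were added with an EC20 of dopamine (50 nM final) for 90 min at 37 deg C. Luminescence was read 1 h after detection reagent, with 57 uM dopamine as the EC100 control.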
D2 PAM-2: positive allosteric modulators of human D2 dopamine receptor. P14416. HEK293 T-REx D2, calcium flux, EC20 dopamine potentiation. potentiation, % at 10 µM. 0.34% of 340,000 active;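 active = potentiation over 3 SD above the plate norm, cut at about 30% in these data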
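Tetracycline-induced Hek293 Trex D2 cells, force-coupled to calcium, loaded with no-wash calcium dye. Compound added with 180 s kinetic read for agonism, then EC20 dopamine and a further 180 s read for potentiation.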
D2 ag-2: activates the human D2 dopamine receptor. activation, % (concentration not given with the values). DiscoveRx PathHunter D2 beta-arrestin, luminescence, 90 min; 100% = 57 uM dopamine signal. 0.084% of 360,000 active; in the data active = activation above about 40%; inconclusive = between about 15% and that limit
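DiscoveRx PathHunter D2 beta-arrestin cells (2,100/well) attached overnight, then compound-stimulated 90 min at 37 C in HBSS/10 mM HEPES/0.1% Tween-20 buffer; beta-galactosidase complementation read by luminescence after 1 h at ambient temperature. Dopamine 57 uM final (EC100) as control.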
Each line names hits and unclear results; the compound was inactive in the other large screens; ! = not active in a repeat. Only some compounds are listed: those with a hit (about 2.4% of all), similar ones and a draw of the others.

Cc1c(C(=O)NCc2ccccc2)sc2nc3n(c(=O)c12)CCC3	none (no result: D2 antag, D2 PAM-1, D2 ag-2)
COc1cccc(NC(=O)c2cc3ccccc3cc2OC)c1	none
COc1ccc(/C=C2\N=C(SC)NC2=O)cc1	D2 PAM-2 31
CCc1ccc(NC(=O)C2CCN(S(=O)(=O)c3ccc4[nH]c5c(c4c3)CCCCC5)CC2)cc1	none (no result: D2 antag, D2 PAM-1, D2 ag-2)
COc1ccccc1-c1nn(CCC(=O)Nc2ccc(C)cc2)c2nc(C)cc(C)c12	none (no result: D2 ag-1, D2 antag, D2 PAM-1, D2 ag-2)
CC(=O)c1cccc(NC(=O)c2ccc(-c3ccccc3[N+](=O)[O-])o2)c1	D2 antag 33
OCC[C@@H]1C[C@@H](O)[C@H](O)[C@]2(OCCCc3ccccc32)O1	none
CCN(CC)C(=O)c1[nH]cnc1C(=O)Nc1ccccc1F	none (no result: D2 ag-1, D2 antag, D2 PAM-1, D2 PAM-2)
COc1ccc(C(CC(=O)Nc2ccc(Br)cn2)N2Cc3ccccc3C2=O)cc1 (stereo not given)	none (no result: D2 antag, D2 PAM-1, D2 ag-2)
COc1ccc(NC(=O)CSc2nc(-c3ccc(C)cc3)cc(C(F)(F)F)c2C#N)cc1	D2 PAM-2 30.9 (no result: D2 ag-1, D2 antag)
COc1ccc(OCc2cc(C(=O)N3CCCC(CO)C3)no2)c2ccccc12 (stereo not given)	D2 PAM-1 73.5
CC1CCN(CCCCOc2cccc(C(C)C)c2)CC1	D2 antag 58
CCN(C1CCCCC1)S(=O)(=O)c1ccc(S(=O)(=O)NCCc2ccncc2)cc1	D2 antag 32
CCCCOC(=O)/C(=C\c1ccc([N+](=O)[O-])o1)NC(=O)c1ccccc1	D2 PAM-2 36
CC1CC(C)(C)NC(=S)N1CCCC(=O)NCc1ccccc1 (stereo not given)	D2 antag 37
COc1ccccc1CNC(=O)c1cn(C)c2ccc(S(=O)(=O)N(C)C3CCCCC3)cc2c1=O	none (no result: D2 antag, D2 PAM-1, D2 ag-2)
CC(C)[C@H]1CN=C2N(C[C@H](C)NC(=O)CCC3CCCCC3)[C@H](Cc3ccc(O)cc3)CN21	D2 antag 77
O=C(O)c1ccc(-n2nnnc2SCc2ccccc2F)cc1	D2 antag 37.2
COc1ccc(CNC(=S)Nc2ccc(F)c(Cl)c2)cc1	D2 antag 68.2
Cc1cc(NC(=O)c2c(F)cccc2Cl)no1	D2 PAM-2 31.3
Cc1ccc2c(c1)C(c1ccc(F)cc1)N(C(=O)C(C)C)CC(=O)N2 (stereo not given)	none (no result: D2 antag, D2 PAM-1, D2 ag-2)
CCC1CCc2sc(C(=O)NC3CCN(Cc4ccccc4)CC3)cc2C1 (stereo not given)	D2 antag 77
Cc1ccc(NC(=O)C(C)OC(=O)Cn2cnc3ccccc3c2=O)cc1 (stereo not given)	none
CCCCn1c(SCC(=O)NC2CC2)nc2cc(C(=O)OC)ccc2c1=O	none (no result: D2 ag-1, D2 antag, D2 PAM-2)
Oc1ccc2ccccc2c1C1Nc2cccc3cccc(c23)N1	D2 PAM-1 50, D2 ag-2 inconclusive
Cc1ccc(CNC(=O)C(NS(=O)(=O)c2ccc3nc(C)sc3c2)C(C)C)cc1 (stereo not given)	none
COc1cc(C=O)ccc1OCCSc1ccc(C)cc1	none
COc1ccccc1OCC(=O)NCC1CCCN(Cc2cnn(C)c2C)C1 (stereo not given)	none
CCC1CCCCN1C(=O)N[C@@H](CCSC)C(=O)OC (stereo not given in full)	D2 antag 37
COc1ccc(OC)c(NC(=O)C2CC(=O)n3ncnc3N2)c1 (stereo not given)	D2 PAM-2 33.3
COc1cc(C)c(Cl)c(C)c1S(=O)(=O)NCc1cccnc1	D2 PAM-2 32
O=C(C[n+]1ccc2ccccc2c1)Nc1cc(C(F)(F)F)ccc1Cl	D2 antag 54
O=C(CSc1nccn1Cc1ccccc1)NCc1ccco1	none (no result: D2 antag, D2 PAM-1, D2 ag-2)
CCN(CC)S(=O)(=O)c1cccc(NC(=O)COC(=O)c2[nH]c(C)c(C(C)=O)c2C)c1	none (no result: D2 ag-1, D2 antag, D2 PAM-2)
CCN(C(=O)COC(=O)c1cc2ccccc2cc1OC)c1c(N)n(Cc2ccccc2)c(=O)[nH]c1=O	none (no result: D2 ag-1, D2 antag, D2 PAM-2)
CNc1nc2c3ccccc3n(C(C)=O)c2s1	none
CC(C)(C)N(Cc1ccccc1)C(=O)CSc1nnc(CNc2ccc(F)cc2)o1	D2 antag 32
CC(=O)NC1CC2CCCC(C1)N2C(=O)Nc1c(C)cccc1C (stereo not given)	none (no result: D2 ag-1, D2 antag, D2 PAM-2)
O=C(CSc1nnc(C2CC2)n1Cc1ccccc1)c1ccc(S(=O)(=O)N2CCOCC2)cc1	D2 antag 46
CCOC(=O)c1c(NC(=O)COC(=O)Cc2n[nH]c(=O)c3ccccc23)sc(C(=O)NC)c1C	none (no result: D2 ag-1, D2 antag, D2 PAM-2)
CN1C(=O)N(CC(=O)N2CCN(c3ncccn3)CC2)C(=O)C12CCCCC2	none
O=C(CCn1cnnn1)Nc1ccc(F)cc1	D2 antag 32
COc1cccc(C(C#N)NCCCNC(C#N)c2cccc(OC)c2OC)c1OC (stereo not given)	none (no result: D2 ag-1, D2 antag, D2 PAM-2)
CCC(Sc1nnc(-c2ccc(F)cc2)c(-c2ccc(F)cc2)n1)C(=O)NC1CCCC1 (stereo not given)	none (no result: D2 antag, D2 PAM-1, D2 ag-2)
Cc1ccc(S(=O)(=O)N2CCN(C(=O)CN3CCN(c4ccc(O)cc4)CC3)CC2)cc1	none (no result: D2 ag-1, D2 antag, D2 PAM-2)
C/C(CC1(O)C(=O)N(Cc2ccccc2)c2ccccc21)=N\O (stereo not given)	none
C=CCN(c1ccccc1)S(=O)(=O)c1cccc(C(=O)NCC(c2ccc(OC)cc2)N2CCCCC2)c1 (stereo not given)	D2 antag 55
COc1ccc(-n2c(N)c(-c3nc4ccccc4n3C)sc2=S)cc1	D2 antag 34
Cc1ccc(N(Cc2cccs2)C(=O)c2ccccc2)cc1	none (no result: D2 antag, D2 PAM-1, D2 ag-2)
CCC1CCCCN1CCCCOc1cccc(Cl)c1 (stereo not given)	D2 antag 55
CC(Sc1nnnn1C1CC1)C(=O)N1CC(=O)Nc2ccccc21 (stereo not given)	D2 antag 47
CCOc1cccc(CN2CCCC(N3CCc4ccccc4C3)C2)c1O (stereo not given)	none
COc1ccc(F)cc1S(=O)(=O)NCCCn1ccnc1	none
COc1ccc(/C=C(/NC(=O)c2cccc([N+](=O)[O-])c2)C(=O)O)cc1OC	D2 antag 56
CSCCNC(=O)C1(C)CCN1C(=O)c1cc(C)n(C)n1 (stereo not given)	none (no result: D2 ag-1, D2 antag, D2 PAM-2)
Cn1c(N)c(C(=O)NCc2ccccc2Cl)sc1=S	D2 antag 53
CCc1ccc(NC(=O)c2cnn3ccccc23)cc1	D2 antag 42
CC(C)C[C@H]1C(=O)N2CCC[C@H]2[C@]2(O)O[C@](NC(=O)C3C=C4c5cccc6[nH]c(Br)c(c56)C[C@H]4N(C)C3)(C(C)C)C(=O)N12 (stereo not given in full)	D2 PAM-1 inconclusive, D2 ag-2 52 (no result: D2 ag-1, D2 antag, D2 PAM-2)
O=Nc1c(O)ccc2cc(S(=O)(=O)O)ccc12	D2 PAM-1 100, D2 ag-2 inconclusive (no result: D2 ag-1, D2 antag, D2 PAM-2)
COc1ccccc1C1CCN(Cc2ccc(Cl)c(Cl)c2)CC1	D2 antag 83.7
CC1CCc2sc(C(=O)NC3CCN(Cc4ccccc4)CC3)cc2C1 (stereo not given)	D2 antag 83
CN(C)CCNC(=O)CN1N=C(c2ccccc2)CCC1=O	none (no result: D2 ag-1, D2 antag, D2 PAM-1, D2 ag-2)
CN(CC(=O)NCCc1ccc(S(N)(=O)=O)cc1)CC(=O)Nc1ccc(Cl)c(C(F)(F)F)c1	none (no result: D2 ag-1, D2 antag, D2 PAM-2)

Compound activity: PubChem BioAssay, National Center for Advancing Translational Sciences (NCATS)
